Peg3 prom inh: reduces Peg3 promoter-driven luciferase expression in HeLa; inhibition, % at 20 µM; 360,000 tested, 1.7% active; HeLa PEG-Prom luciferase reporter, luminescence, overnight;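 active = inhibition of at least 50% at 20 µM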
LGR2 antag: inhibitors of bursicon-induced Drosophila LGR2 receptor cAMP signaling | HEK293 LGR2, CRE-luciferase, bursicon-stimulated, 4 h | AID 720647 | 380,000 tested, 0.35% active | inhibition, % at 9.99 µM;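 active = drop in luminescence signal, shown as inhibition above about 50% in the replicate tests, limit read from the data, passing the limit was not always enough; inconclusive = probably only some replicates passing the limit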;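 note: agonist challenge used bursicon conditioned medium at about half maximal strength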
CF NFkB block: inhibitors of cystic fibrosis induced NF-kB; KKLEB NF-kB-GFP reporter, PAF-induced, GFP fluorescence overnight; inhibition, % at 5 µM; 360,000 tested, 0.86% active;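 active = at least 50% inhibition at 5 µM, scaled per plate between neutral and stimulator controls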;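 note: PAF is a Pseudomonas aeruginosa culture filtrate used as stimulus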
KKLEB cytotox: counter-screen for CF NF-kB inhibitors: cytotoxicity. KKLEB CF airway cells viability, ATPlite luminescence, overnight; active compounds read low; cells stimulated with P. aeruginosa culture filtrate. activity change (cytotoxicity), % at 5 µM. 360,000 tested, 0.36% active;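 active = corrected activity change at or below -50% at 5 µM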
Mdm2 MdmX PPI: inhibitors of human Mdm2/MdmX interaction | inhibition, % at 8 µM | 330,000 tested, 3% active | SaOS-2 split-luciferase Mdm2/MdmX complementation, luminescence;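 active = inhibition of at least 50% at 8 µM in the primary screen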
Target sequence (O15151 whole entry, looked up): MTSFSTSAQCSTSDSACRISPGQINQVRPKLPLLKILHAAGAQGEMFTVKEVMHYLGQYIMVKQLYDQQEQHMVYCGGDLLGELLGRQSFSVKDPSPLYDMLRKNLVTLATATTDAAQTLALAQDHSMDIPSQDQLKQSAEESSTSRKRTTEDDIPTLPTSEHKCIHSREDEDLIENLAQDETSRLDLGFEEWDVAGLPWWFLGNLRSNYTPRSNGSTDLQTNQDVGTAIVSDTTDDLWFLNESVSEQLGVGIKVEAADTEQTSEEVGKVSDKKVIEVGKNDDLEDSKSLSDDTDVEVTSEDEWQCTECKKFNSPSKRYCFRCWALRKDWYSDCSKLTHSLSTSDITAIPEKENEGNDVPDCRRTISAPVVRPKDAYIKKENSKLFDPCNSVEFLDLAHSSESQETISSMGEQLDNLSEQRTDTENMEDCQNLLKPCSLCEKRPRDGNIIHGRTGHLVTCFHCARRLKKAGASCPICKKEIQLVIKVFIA
Target sequence (Q00987 whole entry, looked up): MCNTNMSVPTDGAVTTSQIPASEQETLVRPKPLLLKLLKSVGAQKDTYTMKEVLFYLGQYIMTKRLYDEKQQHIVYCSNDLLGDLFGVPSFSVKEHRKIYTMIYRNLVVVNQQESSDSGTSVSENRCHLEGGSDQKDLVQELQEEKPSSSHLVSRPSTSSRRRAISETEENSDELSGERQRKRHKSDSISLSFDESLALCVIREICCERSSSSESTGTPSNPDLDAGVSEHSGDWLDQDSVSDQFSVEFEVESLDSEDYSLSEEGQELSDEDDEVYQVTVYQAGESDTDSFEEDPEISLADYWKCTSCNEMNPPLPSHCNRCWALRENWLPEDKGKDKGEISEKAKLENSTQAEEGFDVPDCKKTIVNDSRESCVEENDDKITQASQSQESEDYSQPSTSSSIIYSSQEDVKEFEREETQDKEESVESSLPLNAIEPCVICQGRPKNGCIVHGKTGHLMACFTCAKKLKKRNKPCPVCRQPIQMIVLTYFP
HSP90 inh: inhibitors of HSP90 luciferase refolding in rabbit reticulocyte lysate; luciferase refolding luminescence, 3 h; inhibition, % at 5.6 µM; 290,000 tested, 0.91% active;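 active = inhibition above the screen-wide mean plus 3 SD, computed separately per campaign, cut at about 16% in these data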;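 note: inhibitors lower the luminescence because luciferase stays unfolded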
Mdm2-MdmX conf: confirmation of human Mdm2/MdmX interaction inhibitors | AID 489028 | 10,000 tested, 55% active | shares compounds with Mdm2 MdmX PPI | inhibition, % at 8 µM | Mdm2-MdmX binding, luminescent assay; in the data active = inhibition above about 40%
FLuc counter: full-length luciferase inhibition in Mdm2/MdmX counter-screen; shares compounds with Mdm2 MdmX PPI; 6,200 tested, 77% active; SaOS-2 full-length luciferase counterscreen, luminescence; AID 504607; inhibition, % at 8 µM;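 active = mean inhibition at 8 µM reaching about 37%, which flags the compound as non-specific, limit read from the data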;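 note: p53-null SaOS-2 cells with luciferase driven by a doxycycline-inducible promoter; compound on cells about two nights before reading with doxycycline added after day one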
Large screens that a line does not name were inactive (follow-up assays come after a bar, where shown); ! = not confirmed by another sample. Shown are actives, neighbours in structure and some others; about 3.6% of the full set was active somewhere.

COc1ccc2nc(NC(=O)/C=C/c3ccc4c(c3)OCO4)sc2c1	Mdm2 MdmX PPI 83 (no result: Peg3 prom inh, CF NFkB block, KKLEB cytotox) | Mdm2-MdmX conf 52 | FLuc counter inactive
CCOC(=O)N1CCN(Cc2nc3ccc([N+](=O)[O-])cc3c(=O)n2-c2ccccc2F)CC1	Mdm2 MdmX PPI 52.4 | Mdm2-MdmX conf 41.0 | FLuc counter 75.3
C[C@@H]1CCCCO[C@@H](CN(C)C(=O)NC2CCCCC2)[C@H](C)CN([C@@H](C)CO)C(=O)c2cc(NC(=O)CCCN(C)C)ccc2O1	none (no result: Peg3 prom inh, CF NFkB block, KKLEB cytotox, Mdm2 MdmX PPI, HSP90 inh)
Cc1ccc(S(=O)(=O)Nc2ccc3c(c2)C(=O)N([C@H](C)CO)C[C@@H](C)[C@H](CN(C)Cc2ccc(C(=O)Nc4ccccc4N)cc2)O3)cc1	none (no result: Peg3 prom inh, CF NFkB block, KKLEB cytotox, Mdm2 MdmX PPI, HSP90 inh)
Nc1ccc2nn(-c3cccc4ccccc34)nc2c1	Mdm2 MdmX PPI 53 (no result: LGR2 antag) | Mdm2-MdmX conf inactive
Cc1ccc(-c2[nH]c3ccccc3c2C(C[N+](=O)[O-])c2ccco2)cc1 (stereo not drawn)	Mdm2 MdmX PPI 63 (no result: LGR2 antag) | Mdm2-MdmX conf inactive
COC(=O)C1=C(C)N(Cc2ccccc2)C(=NCc2cc(OC)c(OC)c(OC)c2)N[C@H]1c1ccc(Br)cc1	Peg3 prom inh 105.7, Mdm2 MdmX PPI 68.7 (no result: LGR2 antag, HSP90 inh) | Mdm2-MdmX conf inactive
C[C@@H]1CCCCO[C@H](CN(C)Cc2ccc3c(c2)OCO3)[C@@H](C)CN([C@@H](C)CO)C(=O)c2cc(NC(=O)CCC(F)(F)F)ccc2O1	none (no result: Peg3 prom inh, CF NFkB block, KKLEB cytotox, Mdm2 MdmX PPI, HSP90 inh)
Cc1[nH]c2ccccc2c1C(c1ccccn1)N1CCCC1 (stereo not drawn)	none
O=C(c1cccc(S(=O)(=O)NCc2ccccc2)c1)N1CCN(c2cccc(C(F)(F)F)c2)CC1	Mdm2 MdmX PPI 62.3 | Mdm2-MdmX conf 70.0 | FLuc counter 55.5
CC(C)N(C(=O)[C@H]1C[C@H](CC(=O)NCc2cccc(C(F)(F)F)c2)C(=O)N2CCc3c([nH]c4cc(-c5ccco5)ccc34)[C@]12C)C(C)C	Mdm2 MdmX PPI 77 (no result: HSP90 inh) | Mdm2-MdmX conf inactive
CCOC(=O)N1CCC(N2C(=O)c3ccccc3C2Nc2ccc3c(c2)OCCO3)CC1 (stereo not drawn)	none
CC1CCC/C(=C\Nc2ccc(O)cc2)C1=O (stereo not drawn)	none (no result: LGR2 antag)
COn1c(-c2ccccc2)nc2c1CCc1c-2no[n+]1[O-]	none (no result: LGR2 antag)
O=[N+]([O-])c1cc(C(F)(F)F)ccc1NCCCCNS(=O)(=O)c1ccc(Cl)cc1	none
CCN1CCN(c2cc(C)c3cc(NC(=S)NCCN(C)C)ccc3n2)CC1	none
COc1cc(OC)cc(C(=O)NNC(=O)c2ccccn2)c1	Mdm2 MdmX PPI 51 | Mdm2-MdmX conf 47 | FLuc counter 51
COc1ccc(/C(N)=N/OC(=O)c2cccc([N+](=O)[O-])c2)cc1	none
COc1ccccc1-n1c(-c2ccccc2)c[n+]2c1CCc1ccccc1-2	Mdm2 MdmX PPI 61 | Mdm2-MdmX conf 48! | FLuc counter 52!
O=C(c1cccc(S(=O)(=O)NCc2ccccc2)c1)N1CCN(c2ccccc2)CC1	none (no result: HSP90 inh)
O=C(CC(Nc1ccccc1)C(=O)O)c1ccccc1 (stereo not drawn)	none (no result: LGR2 antag, HSP90 inh)
COc1ccc2nc(Nc3ccc4c(c3)OCO4)sc2c1	none (no result: LGR2 antag)
CN(C)C(=O)C[C@@H]1C[C@@H]2c3cc(NC(=O)C4CCC4)ccc3O[C@@H]2[C@H](CO)O1	none (no result: Peg3 prom inh, CF NFkB block, KKLEB cytotox, Mdm2 MdmX PPI, HSP90 inh)
COc1cc2c(cc1OC)C(c1cccs1)N(C(=O)c1cccnc1)CC2 (stereo not drawn)	Mdm2 MdmX PPI 56.2 | Mdm2-MdmX conf 58.4 | FLuc counter 73.3
Cc1ccc(Cn2c(O)c(N=NC(=S)Nc3ccccc3F)c3ccccc32)cc1	Mdm2 MdmX PPI 57.1 | Mdm2-MdmX conf 60.0 | FLuc counter 48.5
CC1=CC2=NC(=O)/C(=C\c3cccn3CCOc3cccc(C)c3)C(=N)N2O1	none
COc1cccc(Sc2ccccc2/C=N/NC(N)=O)c1	Mdm2 MdmX PPI 53 | Mdm2-MdmX conf 67 | FLuc counter 58
N#Cc1c(-c2ccc(Br)cc2)cc(-c2cccnc2)nc1N	none
O=C(c1ccc(Cl)c(Cl)c1)N1CCC(=O)N(C(COCc2cccc(Cl)c2)Cc2ccccc2)CC1 (stereo not drawn)	Mdm2 MdmX PPI 54.2 (no result: LGR2 antag) | Mdm2-MdmX conf inactive
CCOc1cc(CNCCO)cc(Br)c1OCc1ccccc1	none
CCCCc1ccc(NC(=O)C(=O)NCCN2CCN(Cc3ccc([N+](=O)[O-])cc3)CC2)cc1	Mdm2 MdmX PPI 67 | Mdm2-MdmX conf inactive
Cc1ccc(-c2nc(-c3ccccc3)no2)cc1	none (no result: LGR2 antag)
O=C(Nc1ccc2c(c1)[C@@H]1C[C@@H](CC(=O)N3CCCCC3)O[C@H](CO)[C@@H]1O2)c1ccc2c(c1)OCO2	none (no result: Peg3 prom inh, CF NFkB block, KKLEB cytotox, Mdm2 MdmX PPI, HSP90 inh)
O=C(CN1C(=O)/C(=C\c2ccc(F)cc2)Oc2ccccc21)N1CCN(c2ccccn2)CC1	Mdm2 MdmX PPI 79.3 | Mdm2-MdmX conf inactive | FLuc counter 78.5
Cc1ccc2nc(/C(C#N)=C\c3ccc(Oc4ccc(C(F)(F)F)cc4[N+](=O)[O-])cc3)[nH]c2c1	Mdm2 MdmX PPI 61 (no result: LGR2 antag) | Mdm2-MdmX conf 44 | FLuc counter 75
CN(C)CCCNc1cc(C(C)(C)C)nc2c(-c3ccccc3)cnn12	Mdm2 MdmX PPI 100.2 | Mdm2-MdmX conf 52.5 | FLuc counter 72.4
Cc1ccc(C(=O)O/N=C(\N)c2ccc(Br)cc2)cc1C	Mdm2 MdmX PPI 99 (no result: LGR2 antag) | Mdm2-MdmX conf 83 | FLuc counter 116
COC(=O)NC(=C(Cl)Cl)S(=O)(=O)c1ccccc1	Mdm2 MdmX PPI 55 | Mdm2-MdmX conf inactive
COC(=O)[C@@]1(Cc2ccc(F)cc2)[C@H]2c3cc(C(=O)N(C)C)n(CCc4ccc(OC)c(Br)c4)c3C[C@H]2CN1C(=O)c1ccccc1	Mdm2 MdmX PPI 67.1 | Mdm2-MdmX conf inactive
NC(=O)CSc1nc(C23CC4CC(CC(C4)C2)C3)nc2ccccc12	Mdm2 MdmX PPI 59.8 | Mdm2-MdmX conf inactive | FLuc counter 44.8
COc1ccc(-n2c(-c3ccc(Br)cc3)c[n+]3c2CCc2ccccc2-3)cc1	Mdm2 MdmX PPI 51 | Mdm2-MdmX conf 54 | FLuc counter 61
Cc1nnc(SC(=O)N2c3ccccc3Sc3ccccc32)s1	Peg3 prom inh 98.5, CF NFkB block 68.8, KKLEB cytotox -58.3, Mdm2 MdmX PPI 96.9 (no result: LGR2 antag) | Mdm2-MdmX conf 97.6 | FLuc counter 51.8
COc1ccc2c(-c3ccc(OCCN4CCCCC4)cc3)c(-c3ccccc3OC)sc2c1	Peg3 prom inh 92.1, Mdm2 MdmX PPI 62.7 (no result: LGR2 antag, HSP90 inh) | Mdm2-MdmX conf inactive
CCOC(=O)C(C(C)=O)c1c(Br)c(O)c(O)c2c(C(=O)c3ccc(C)cc3)coc12 (stereo not drawn)	Mdm2 MdmX PPI 64 | Mdm2-MdmX conf 60 | FLuc counter 47
Cc1nc2ccccn2c1-c1csc(Nc2cccc(C(=O)O)c2)n1	none
CCN(CC)CCNC(=O)c1cc(-c2cccnc2)nc2ccc(S(=O)(=O)N3CCC(C)CC3)cc12	Peg3 prom inh 72.1, Mdm2 MdmX PPI 99.5 | Mdm2-MdmX conf 75.6 | FLuc counter 53.3
C=CCn1c(O)c(N=NC(=S)Nc2ccccc2F)c2cc(S(=O)(=O)N3CCOCC3)ccc21	Mdm2 MdmX PPI 64.0 | Mdm2-MdmX conf 44.1 | FLuc counter 50.0
